Measurements: PubChem BioAssay (NCI)
The panel holds about 79,000 compounds, 15% with a hit somewhere; the sample as a whole holds those more often. Active and inactive are the calls of the source. No stated cut-off is given here; in the data, active means growth inhibition above about 70%; inactive means the rest.

Columns and labels:
[1] = NCI Yeast Anticancer Drug Screen. Data for the rad50EPP+ strain (AID 151);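 further: 0% = growth of vehicle-treated control cultures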; details: S. cerevisiae rad50 mutant strain, active compounds read high
How it was run: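 Growth inhibition read against vehicle controls in rad50EPP+ yeast, a strain altered in DNA damage repair, after compound exposure.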

[2] = NCI Yeast Anticancer Drug Screen. Data for the rad50 strain (AID 155);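 further: 0% = growth of vehicle-only cultures of the same strain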; details: S. cerevisiae rad50 strain growth inhibition, active compounds read high
How it was run: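 Genetically altered yeast (DNA repair pathway); compound treatment; growth inhibition vs vehicle ctrl.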

[3] = NCI Yeast Anticancer Drug Screen. Data for the mec2-1 strain (AID 157); details: S. cerevisiae mec2-1 strain, active compounds read high
How it was run: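 Yeast mec2-1 mutant treated with compound. Readout: growth inhibition vs vehicle controls.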

[4] = NCI Yeast Anticancer Drug Screen. Data for the rad14 strain (AID 159);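 further: 0% = growth of vehicle-treated control cultures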; details: S. cerevisiae rad14 strain growth inhibition, active compounds read high
How it was run: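 Test compounds were applied to a repair-deficient yeast strain. Its growth was then compared with that of cultures given vehicle alone, and inhibition was expressed relative to those controls.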

[5] = NCI Yeast Anticancer Drug Screen. Data for the sgs1 mgt1 strain (AID 161);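 further: 0% = growth of cultures given vehicle only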; details: S. cerevisiae sgs1 mgt1 strain, active compounds read high
How it was run: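 Inhibition of yeast growth, normalised to vehicle-treated controls, is reported for a strain bearing genetic alterations in DNA damage repair.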

[6] = NCI Yeast Anticancer Drug Screen. Data for the CLN2oe strain (AID 163);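 further: 0% = growth of vehicle-only control cultures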; details: S. cerevisiae CLN2oe strain, active compounds read high
How it was run: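 Read-out: yeast growth inhibition, expressed relative to vehicle-only controls. The strain bears an engineered cell-cycle alteration.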

[7] = NCI Yeast Anticancer Drug Screen. Data for the cln2 rad14 strain (AID 165);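 further: 0% = growth equal to vehicle treated cultures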; details: S. cerevisiae cln2 rad14 strain, active compounds read high
How it was run: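 cln2 rad14 yeast strain; compound exposure; growth inhibition read vs vehicle controls.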

[8] = NCI Yeast Anticancer Drug Screen. Data for the bub3 strain (AID 167); details: S. cerevisiae bub3 mutant strain, active compounds read high
How it was run: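 Yeast carrying a defined mutation is treated with each compound, and growth is compared with that of vehicle-exposed cells to give inhibition.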

[9] = NCI Yeast Anticancer Drug Screen. Data for the wt2 strain (AID 169);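 further: 0% = growth of vehicle-treated yeast cultures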; details: S. cerevisiae wt2 strain growth inhibition, active compounds read high
How it was run: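 Read-out: growth inhibition versus vehicle-treated control cultures after compound exposure of the yeast strain.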

[10] = NCI Yeast Anticancer Drug Screen. Data for the sgs1 strain (AID 173);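 further: 0% = growth of vehicle-only control cultures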; details: S. cerevisiae sgs1 mutant, active compounds read high
How it was run: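 Read-out: yeast growth inhibition relative to vehicle controls, following compound exposure of a strain with a defined DNA repair/cell cycle alteration.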

[11] = NCI Yeast Anticancer Drug Screen. Data for the mlh1 rad18 strain (AID 175); details: S. cerevisiae mlh1 rad18 strain growth inhibition, active compounds read high
How it was run: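 Yeast w/ defined DNA-repair lesions; compound exposure; growth vs vehicle controls → % inhibition.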

[12] = NCI Yeast Anticancer Drug Screen. Data for the rad18 strain (AID 177); details: S. cerevisiae rad18 mutant growth inhibition, active compounds read high
How it was run: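 Readout: growth inhibition vs vehicle controls. Cells: genetically altered yeast strain, DNA repair defect.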

[13] = at 5.0 µM (retest, dose inferred, filed as 0.5)
[14] = at 50.0 µM (retest, dose inferred, filed as 5.0)

Measured: growth inhibition

Cc1ccc(Nc2n[nH]c(=S)s2)cc1C
active: [2]; [13] 93% | [2]; [14] 94% | [2]; at 50.0 µM 78.8% | [2]; at 100.0 µM 84% | [3]; [13] 96% | [3]; [14] 95% | [3]; at 100.0 µM 79% | [4]; at 100.0 µM 89% | [5]; [14] 90% | [6]; at 100.0 µM 76% | [7]; [14] 92% | [8]; [14] 91% | [8]; at 100.0 µM 80% | [9]; at 100.0 µM 85% | [10]; at 100.0 µM 77% | [11]; [13] 99% | [11]; [14] 99% | [12]; at 100.0 µM 87%
inactive: [1]; at 1.2 µM -7% | [1]; at 3.7 µM -5% | [1]; at 11.0 µM -21% | [1]; at 33.0 µM -9% | [1]; at 100.0 µM 48% | [2]; at 1.2 µM 14% | [2]; at 3.7 µM 17% | [2]; at 11.0 µM 21% | [2]; at 33.0 µM 54% | [3]; at 1.2 µM 1% | [3]; at 3.7 µM 0% | [3]; at 11.0 µM 10% | [3]; at 33.0 µM 11% | [3]; at 50.0 µM 67.7% | [4]; at 1.2 µM -33% | [4]; at 3.7 µM -29% | [4]; at 11.0 µM -17% | [4]; at 33.0 µM 65% | [5]; [13] 5% | [6]; at 1.2 µM 3% | [6]; at 3.7 µM -8% | [6]; at 11.0 µM -5% | [6]; at 33.0 µM -10% | [7]; [13] 65% | [8]; at 1.2 µM 6% | [8]; at 3.7 µM 12% | [8]; [13] 38% | [8]; at 11.0 µM 18% | [8]; at 33.0 µM 36% | [9]; at 1.2 µM -33% | [9]; at 3.7 µM -23% | [9]; at 11.0 µM -28% | [9]; at 33.0 µM 28% | [10]; at 1.2 µM -28% | [10]; at 3.7 µM -35% | [10]; at 11.0 µM -28% | [10]; at 33.0 µM 28% | [11]; at 50.0 µM 69.7% | [12]; at 1.2 µM 1% | [12]; at 3.7 µM -1% | [12]; at 11.0 µM 12% | [12]; at 33.0 µM 67%
